Drawing on ChEMBL document CHEMBL1961873, “Compounds: GSK PKIS; Assays: Nanosyn kinase panel” (2012), this text covers inhibition for 34 compounds.
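Further: reported values are mean inhibition of NEK7 from the GSK PKIS kinase screening panel.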

The target in this assay is Serine/threonine-protein kinase Nek7 (Homo sapiens) (UniProt Q8TDX7). As to conditions: at 1 µM.
Sequence of Serine/threonine-protein kinase Nek7 (Homo sapiens) (Q8TDX7 whole entry, looked up): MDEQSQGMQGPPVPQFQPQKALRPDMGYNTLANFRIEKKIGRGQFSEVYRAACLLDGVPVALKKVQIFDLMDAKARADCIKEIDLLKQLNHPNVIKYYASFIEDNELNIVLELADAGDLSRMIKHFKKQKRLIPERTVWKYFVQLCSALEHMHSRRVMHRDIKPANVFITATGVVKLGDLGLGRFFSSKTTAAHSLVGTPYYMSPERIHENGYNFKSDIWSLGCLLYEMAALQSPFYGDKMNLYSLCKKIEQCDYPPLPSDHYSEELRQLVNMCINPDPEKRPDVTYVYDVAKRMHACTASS
By inhibition is commonly meant the drop in the measured response relative to a control, in per cent. With `CN1CCN(CCCNc2nc3ccc(Oc4ccc(NC(=O)Nc5cc(C(F)(F)F)ccc5F)cc4)cc3[nH]2)CC1`, the inhibition is 0.94%.
Under `NS(=O)(=O)c1ccc(N/N=C2\C(=O)Nc3ccc(-c4cnco4)cc32)cc1` stands 8.73%; under `O=C1Nc2ccccc2/C1=C/Nc1ccc(-n2cncn2)cc1`, 4.4%; under `Cc1nnc(-c2ccc(C)c(-c3ccc(C(=O)NCc4ccc(Cl)cc4)cc3)c2)o1`, 3.78%.
As for `CN(C)CCCNc1nccc(-c2c(-c3ccc(F)cc3)nn3cc(C(F)(F)F)ccc23)n1`, the figure is 1.37%.
As for `COc1ccc2ncn(-c3cc(O[C@H](C)c4ccccc4Cl)c(C(N)=O)s3)c2c1`, the figure is 6.32%; as for `CCS(=O)(=O)c1ccc(OC)c(Nc2ncc(-c3cccc(-c4ccccc4F)c3)o2)c1`, -0.61%; as for `O=C(Nc1n[nH]c2cc(-c3ccccc3)ccc12)C1CC1`, 3.1%.
With `COc1ccc(-c2ccc3c(NC(=O)C4CC4)n[nH]c3n2)cc1`, the inhibition was found to be 1.09%.
As for `COc1cc(Nc2ncc3c(C)nc(-c4cccc(C(F)(F)F)c4)n3n2)cc(OC)c1OC`, the figure is 10.5%; as for `Cc1ccc(NC(=O)c2ccoc2)cc1-c1ccc(C(=O)NCC2CC2)cc1`, 1.16%; as for `Fc1ccc(-c2nc3n(c2-c2ccncc2)CCS3)cc1`, 2.5%.
In the case of `NS(=O)(=O)c1ccc(N/N=C2\C(=O)Nc3ccc(C(=O)NCCCn4ccnc4)cc32)cc1`, the inhibition came to 5.01%.
Under `CCN(CC)Cc1ccc(Nc2nccc(-c3cnn4ncccc34)n2)cc1` stands 9.4%; under `NC(=O)c1cc(-c2ccc(F)cc2)cc(-c2ccncc2)c1N`, 4.73%.
Turning to `Nc1nccc(-c2c(-c3ccc(F)cc3)ncn2C2CCC(O)CC2)n1` (centres undefined), the inhibition was -4.78%.
Regarding `CCc1ccc(Oc2nccc(-c3c(-c4ccc(F)cc4)ncn3C3CCNCC3)n2)cc1`, the inhibition turned out to be 5.98%.
Under `C#Cc1cccc(Nc2ncnc3ccc(OCCCCNCCS(C)(=O)=O)cc23)c1` stands 3.44%; under `NC(=O)c1ccc(Oc2nccc(-c3c(-c4ccc(F)cc4)ncn3C3CCNCC3)n2)cc1`, 9.69%.
Under `COC(=O)Nc1nc2ccc(Sc3ccc(NC(=O)Nc4cc(C(F)(F)F)ccc4F)cc3)cc2[nH]1` stands -3.05%.
Consider `CCC(=O)Nc1ccc(C)c(-c2ccc(C(=O)NCC3CC3)cc2)c1`, for which the inhibition worked out at 8.32%.
As for `COc1cccc(-n2cnc3c(N/N=C/c4ccncc4)ncnc32)c1`, the figure is -2.76%; as for `Cc1ccc(C(=O)NC2CCC2)cc1-c1ccc(C(=O)NCC2CC2)cc1`, 2.04%.
Consider `c1ccc(-c2n[nH]cc2-c2ccnc(-c3ccc(OCCN4CCOCC4)cc3)c2)nc1`, for which the inhibition is -3.67%.
Consider `O=C1NC(=O)C(c2cccc(Cl)c2)=C1Nc1ccc(Cl)c(C(=O)O)c1`, for which the inhibition stood at 1.25%.
Under `C[C@@H](Oc1cc(-n2cnc3ccc(OC4CCN(C)CC4)cc32)sc1C(N)=O)c1ccccc1Cl` stands 8.62%; under `CS(=O)(=O)CCNCc1ccc(-c2ccc3ncnc(Nc4ccc(OCc5ccccc5)c(Br)c4)c3c2)o1`, 5.42%.
As for `COc1cc(N2CCN(C(C)C)CC2)ccc1Nc1nc(Nc2ccc(F)cc2C(=O)NC[C@@H](O)CO)c2cc[nH]c2n1`, the inhibition was 3.45%.
Under `Clc1ccc(CNc2nccc(-c3cnn4ncccc34)n2)cc1` stands 0.48%; under `COc1cc(Nc2ncc(-c3ccccc3)o2)cc(OC)c1OC`, 3.67%; under `O=C(Nc1n[nH]c2nc(-c3ccc(O)cc3)c(Br)cc12)C1CC1`, 46.3%.
Under `Fc1ccc(-c2ncn(C3CCNCC3)c2-c2ccnc(Oc3ccc4c(c3)OCO4)n2)cc1` stands 4.77%; under `NC(=O)c1cc(-c2ccncc2)cc(-c2ccccc2)c1N`, 3.98%.
On to `Fc1ccc(-c2ncn(C3CCNCC3)c2-c2ccnc(Oc3ccc(Oc4ccccc4)cc3)n2)cc1`, for which the inhibition is 9.34%.
